Vaccinia mCherry: inhibitors of vaccinia virus infection (mCherry reporter signal). 310,000 compounds, 0.63% hits. AID 720579. Vaccinia virus mCherry reporter infection, fluorescence. Potency, µM (doses to about 36.5 µM), for inactives: top-dose activity change, negative = inhibition, usual class: inhibitors; calls by dose curve; tested in A549 cells; note: potency is the fitted concentration of half-maximal effect; nearly all actives have a fitted effect of over 35% in size
HCMV antiviral: inhibitors of human cytomegalovirus | AID 1259415 | activity change, negative = inhibition, % at 57.5 µM | 410,000 compounds, 4.5% hits | HFF cells, HCMV-luciferase reporter, 72 h; active compounds read low; in the data active = activity change below about -60%; inconclusive = no clear call, values can overlap the other calls; inactive = above about -39%
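Two compound doses tested in HFFs infected with HCMV-luciferase, MOI 1 PFU/cell, 72 h at 37C. Lysate luminescence read with OneGlo; data normalized against buffer-only and 10uM Salinomycin inhibitor controls.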
Tb PYK inh: T. brucei pyruvate kinase inhibition; Q57TT1; TbPYK enzyme, Kinase-Glo Plus ATP luminescence, 45 min; Potency, µM (series often up to 76.8 µM), inactives show top-dose activity, negative = inhibition, usual class: inhibitors; 410,000 compounds, 0.12% hits; AID 624173; note: potency is the fitted concentration of half-maximal effect; nearly all actives have a fitted effect of over 50% in size
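Luminescent Kinase-Glo Plus end-point after 45 min room-temperature reaction of T. brucei pyruvate kinase started with 130 uM ADP (final). Buffer TEA 50 mM pH 7.2 with KCl, MgCl2, BSA, Tween-20; titration-based qHTS with fitted concentration-effect curves.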
LmPK inh: blocks Leishmania mexicana pyruvate kinase activity; Q27686; Potency, µM (titrated, usually from 57.5 µM), for inactives: top-dose activity change, negative = inhibition, usual class: inhibitors; AID 1721; purified LmPK, Kinase-Glo ATP luminescence, 1 h; 290,000 compounds, 0.37% hits; note: potency is the fitted concentration of half-maximal effect
Target sequence (Q27686 whole entry, looked up): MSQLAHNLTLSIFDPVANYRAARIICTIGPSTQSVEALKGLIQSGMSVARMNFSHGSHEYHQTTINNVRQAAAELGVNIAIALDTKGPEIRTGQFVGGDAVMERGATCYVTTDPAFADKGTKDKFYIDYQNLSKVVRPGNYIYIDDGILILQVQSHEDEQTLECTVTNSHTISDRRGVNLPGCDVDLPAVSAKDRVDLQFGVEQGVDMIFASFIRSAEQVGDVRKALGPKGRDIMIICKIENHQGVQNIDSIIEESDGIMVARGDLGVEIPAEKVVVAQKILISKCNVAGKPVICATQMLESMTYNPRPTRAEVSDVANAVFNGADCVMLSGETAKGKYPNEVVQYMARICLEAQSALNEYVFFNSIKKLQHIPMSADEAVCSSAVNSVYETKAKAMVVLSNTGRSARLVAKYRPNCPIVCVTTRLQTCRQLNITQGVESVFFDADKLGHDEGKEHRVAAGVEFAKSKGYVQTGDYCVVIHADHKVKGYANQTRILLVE
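Screened at intermediate enzyme activity to detect both inhibitors and activators: LmPK at 0.1 nM, with a 0.5 nM enzyme column as activation reference. PEP 0.5 mM, ADP 0.1 mM; ATP detected by luminescence after 1 h.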
VACV Venus inh: inhibitors of vaccinia virus (Venus reporter); 330,000 compounds, 0.46% hits; Potency, µM (titrated, usually from 36.5 µM), inactives show at the highest dose activity change, negative = inhibition, actives largely listed as inhibitors; Vaccinia virus Venus reporter expression, fluorescence; calls by dose curve; tested in A549 cells; note: potency is the fitted concentration of half-maximal effect; nearly all actives have a fitted effect of over 30% in size
* marks the source's active call; other numbers are inactive results; i = inactive; ? = inconclusive; · = not tested or not shown; + = active, no number; [ ] = remark or other dose. Sampled rows, rich in hits. Any-hit rate of the full collection: about 5%. Unless noted, calls come from the whole dose curve; as a rule, active = well fitted curve in the direction sought with a large enough effect; inconclusive = small, poorly fitted or top-dose-only effect, or another doubt; inactive = no such curve, though single readings can be large; an effect the other way counts as inactive or inconclusive. % is set by controls: 0 for no effect and ±100 for the full control effect.

SMILES	Vaccinia mCherry	HCMV antiviral	Tb PYK inh	LmPK inh	VACV Venus inh
CCN(C(=O)CSc1nnc(Nc2ccc(OC)cc2)s1)C1CCS(=O)(=O)C1 (stereo not given)	-9%	97	8%	·	-19%
O=C(COc1ccc(-n2ccnc2)cc1)Nc1cccc(Cl)c1	i	-64*	-8%	0%	-7%
O=S(=O)(CCN1CCN(c2ccccc2O)CC1)c1ccc(Cl)cc1	?	-23	-3%	·	?
CCc1ccc(C(=O)COC(=O)c2nn(C)c(=O)c3ccccc23)cc1	-8%	5	-3%	0%	-15%
COc1ccc(NC(=S)N(CCCN2CCOCC2)Cc2cn(C)c3ccccc23)cc1OC	-27%	-87*	7%	0%	-18%
O=C(CN1CCN(Cc2ccccc2Cl)C1=O)NCc1ccco1	-12%	41	-11%	3%	-5%
CCOC(=O)C(=CNc1ccccc1Cl)C(=O)OCC	-10%	-61*	3%	-2%	?
COc1ccc(Cc2nnc(Nc3ccccc3)s2)cc1Br	-11%	30	-12%	2%	63%
CCCCNC(=O)c1cnc2sc(N3CCCCC3)nn2c1=O	5%	8	1%	·	-8%
Cc1ccc(NC(=O)c2cccc(S(=O)(=O)N3CCN(c4ccc(F)cc4)CC3)c2)nc1	?	-77*	3%	0%	?
CCCN(CCC)S(=O)(=O)c1ccc(C(=O)N2CCC(=O)c3ccccc32)cc1	·	-60*	3%	0%	-14%
CCCCN1C(N)=NC[C@@H]1Cc1ccc(O)cc1	-16%	16	1%	1%	-6%
CCNC(=O)COc1ccc(C=O)cc1OC	-15%	-86*	-4%	-1%	-11%
Cc1ccc(NC(=O)C(Cc2ccccc2)NS(=O)(=O)c2cccs2)cc1Cl (stereo not given)	-14%	10	5%	·	-5%
Cc1ccc(C2CC(C(F)(F)F)n3nc(C(=O)NCc4c(C)nn(C)c4C)c(Cl)c3N2)cc1 (stereo not given)	?	?	1%	-3%	?
COc1ccccc1/C=C/C(=O)N1CCOCC1	-6%	-72*	2%	4%	-3%
Cc1cccc(-c2nc(CS(=O)CC(=O)NCc3cccs3)c(C)o2)c1 (stereo not given)	-28%	45	2%	5%	-11%
Cc1cc(C)cc(N2C(=O)NC(=O)/C(=C\c3cccn3-c3ccccc3)C2=O)c1	?	-20	-11%	0%	14µM*
COc1ccc(-c2cc3ccccc3n2CC(O)CN2CCCCC2)cc1 (stereo not given)	·	-81*	-3%	-4%	·
CCC(C)n1c(=O)c(C(=O)Nc2ccccc2S(N)(=O)=O)c(O)c2ccccc21 (stereo not given)	13µM*	-25	-4%	1%	?
COc1ccccc1CC(=O)Nc1cccc(F)c1	9%	0	1%	-2%	1%
CNC(=S)NNc1nc(-c2ccccc2)c2cc(Cl)ccc2n1	?	-72*	2%	·	21%
COc1ccc(S(=O)(=O)N2CCCCC2)cc1NC(=O)CN(C)C1CCCCC1	-1%	-38	3%	0%	-26%
Cc1cc(C)n(C(CC(=O)N2CCc3ccccc3C2)C(=O)O)n1 (stereo not given)	·	10	-6%	20%	·
COc1ccccc1OCc1ccc(C(=O)NCCN(C)C)o1	·	34	-10%	6%	-14%
SMILES	Vaccinia mCherry	HCMV antiviral	Tb PYK inh	LmPK inh	VACV Venus inh
CCC(C)NS(=O)(=O)c1ccc(NC(=O)C2CCCO2)cc1 (stereo not given)	4%	18	-2%	-4%	-1%
Cc1cccc(OCCCC(=O)NC(C)c2ccccc2)c1 (stereo not given)	-1%	-11	-2%	3%	-7%
Cc1nc(C)c(C(=O)N/N=C/c2c[nH]c3ccccc23)s1	?	·	-14%	4%	-26%
O=C(Nc1ccc2c(c1)OCCO2)C(C1CC1)N1CCN(c2ccc(F)cc2)CC1 (stereo not given)	43%	10	4%	·	-1%
Cc1cccc(OCC(=O)Nc2nnc(S(=O)(=O)N3CCC(C)CC3)s2)c1	-6%	-36	-1%	-2%	1%
Cc1cc(C)c(C(=O)COC(=O)Cn2c(C)csc2=O)cc1C	-9%	-2	0%	0%	-23%
Nc1nonc1-n1nnc(C(=O)N/N=C/c2ccncc2)c1-c1cccs1	-18%	+	1%	1%	-5%
O=C(/C=C/c1cccc([N+](=O)[O-])c1)NC(=S)Nc1ccccc1C(=O)O	·	·	·	-6%	·
Cc1ccc(S(=O)(=O)CC2CSc3nc(N)cc(=O)n32)cc1 (stereo not given)	·	4	7%	3%	·
Cc1cc(Nc2cccc(Cl)c2)nc2ccc(NC(=O)COc3ccc(Cl)cc3)cc12	-9%	-106*	1%	·	-10%
Cc1c(NC(=O)Nc2cccs2)cccc1[N+](=O)[O-]	·	-72*	11%	2%	·
CCc1ccc(-n2cc(-c3ccc(F)cc3)[n+]3c2SCCC3)cc1	-25%	-87*	11%	-2%	-6%
CN1CCN(S(=O)(=O)c2ccc(NC(=O)c3ccc([N+](=O)[O-])cc3)cc2)CC1	?	-62*	-5%	·	-10%
CCCn1c(=NC(=O)c2ccc3c(c2)OCO3)c(C#N)cc2c(=O)n3cccc(C)c3nc21	·	·	·	-8%	·
Cc1cccc(NC(=O)c2oc3ccc(S(=O)(=O)N(C)C4CCCCC4)cc3c2C)c1C	-6%	-75*	4%	·	-16%
O=C(CS(=O)(=O)Cc1ccccc1)Nc1ccccn1	i	-102*	0%	-2%	-17%
O=S(=O)(c1ccc2c(c1)OCCO2)N1CCC(c2nc3ccc(Cl)cc3[nH]2)CC1	?	-96*	0%	0%	?
O=[N+]([O-])c1ccc(NN=Cc2cc(Br)ccc2O)nc1	?	-100*	1%	·	?
COc1ccccc1NC(=O)N1CCC(c2nc3cc(C)c(C)cc3[nH]2)CC1	-26%	-64*	-9%	1%	?
COc1ccccc1S(=O)Cc1ccc(C(=O)NCc2ccccc2Cl)o1 (stereo not given)	5%	?	-24%	7%	-13%
CC1(C)Cc2c(c(-c3ccco3)nc3sc4c(NCCCO)ncnc4c23)CO1	·	-65*	?	6%	·
COc1cccc(/C=N/Nc2cc(N3CCOCC3)ncn2)c1O	?	-99*	5%	3%	-24%
O=C(CNC(=O)c1ccc(N2C(=O)c3ccccc3C2=O)cc1)OCC(=O)c1ccccc1	·	-26	-7%	1%	·
CN1CCOc2c1cnn(CCO)c2=O	4%	4	-2%	·	5%
COC(=O)N/N=C/c1cc(C)n(-c2cccc3ccccc23)c1C	-7%	-27	3%	-1%	-13%
